CHX counter – Cycloheximide Counterscreen for Small Molecule Inhibitors of Shiga Toxin; cell reporter, cycloheximide protein synthesis inhibition counterscreen; max response, %; actives 12% (n = 300,000); AID 2314, 2010; in the data active means max response mostly above about 13%, no sharp cut-off; inactive means mostly below about 14%; further: read at 38.3 µM for the half of the compounds with a filed dose; 0% is about no effect
HCV inhibitor – qHTS Assay for Inhibitors of Hepatitis C Virus (HCV). Huh7.5.1 HCVcc-Cre infection, luciferase reporter, 44 h. Potency, µM (top dose mostly 41.8 µM), for the others: at the highest dose activity change, negative = inhibition, actives largely listed as inhibitors. actives 3.4% (n = 340,000). AID 651820, 2012; active means well fitted inhibition curve with a large enough effect; inconclusive means small, poorly fitted or top-dose-only effect, or another doubt; inactive means no such curve, though single readings can be large or run the other way; further: potency means the concentration at half of the fitted maximal effect; on the % scale 0 is the no-effect control and ±100 the full control effect
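1,000 cells/well; 4 h culture; + compound; + HCVcc-Cre (~0.5 moi); 44 h; luciferase substrate, RT 15 min; read 15 sec.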
FMDV inh – High Throughput Screening for Foot and Mouth Disease Virus Antivirals | FMDV antiviral cell-based qHTS | AID 1159524, 2015 | Potency, µM (series often up to 57.9 µM), for inactives: top-dose activity change, negative = inhibition, most hits filed as inhibitors | actives 1.2% (n = 410,000); calls by dose curve; tested in HEK293T cells; further: read-out not given here; potency means the concentration at half of the fitted maximal effect; on the % scale 0 is the no-effect control and ±100 the full control effect; nearly all actives have a fitted effect of over 45% in size
LASV entry inh – qHTS for Inhibitors of binding or entry into cells for Lassa Virus | Potency, µM (series often up to 37.9 µM), for inactives: top-dose activity change, negative = inhibition, usual class: inhibitors | actives 1.2% (n = 300,000) | Lassa virus pseudotype entry inhibition, cell reporter; calls by dose curve; tested in HEK293 cells; further: potency means the concentration at half of the fitted maximal effect; on the % scale 0 is the no-effect control and ±100 the full control effect; nearly all actives have a fitted effect of over 50% in size
MARV entry inh – qHTS for inhibitors of binding or entry into cells for Marburg Virus | AID 540276, 2011 | Potency, µM (highest dose often 37.8 µM), for the others: at the highest dose activity change, negative = inhibition, actives largely listed as inhibitors | actives 1.8% (n = 300,000) | Marburg virus pseudotyped entry inhibition, cell reporter; calls by dose curve; tested in HEK293 cells; further: potency means the concentration at half of the fitted maximal effect; on the % scale 0 is the no-effect control and ±100 the full control effect
Shiga inhibitor – A qHTS for Small Molecule Inhibitors of Shiga Toxin | Vero cells, Shiga toxin protein synthesis inhibition reporter | inhibition, % at 38.7 µM | actives 9.2% (n = 290,000) | AID 2315, 2010; in the data active means inhibition mostly above about 28%, no sharp cut-off; inactive means mostly below about 43%; further: 0% is about no effect
Numbers without * were called inactive; [ ] = another dose, or the depositor's remark. Hits are enriched below; roughly 13% of the tested compounds scored in any of these assays.

COc1cc(/C=C/C(C)=O)cc(OC)c1OC was read as CHX counter 3, HCV inhibitor 6%, FMDV inh inconclusive, LASV entry inh -18%, MARV entry inh -23% and Shiga inhibitor 16.
Screening COc1ccc2cc(CN(C(=O)Nc3ccccc3OC)C3CCCC3)c(=O)[nH]c2c1 returned CHX counter -5, HCV inhibitor inconclusive, FMDV inh -20%, LASV entry inh inconclusive, MARV entry inh 8.9µM* and Shiga inhibitor -8.
`CC(/C=N/Nc1nncc(=O)[nH]1)=C\c1ccccc1` gave CHX counter -1, HCV inhibitor 5%, FMDV inh 6%, LASV entry inh inconclusive, MARV entry inh 3% and Shiga inhibitor 13.
For CCN(CC)CCN(C(=O)c1ccc2c(c1)OCCO2)c1nc2ccc(C)cc2s1 the results were CHX counter 12, HCV inhibitor inconclusive, FMDV inh -12%, LASV entry inh inconclusive, MARV entry inh inconclusive and Shiga inhibitor 4.
Cc1ccc(Cn2nc3c(cc2=O)CCc2ccccc2-3)cc1 was read as CHX counter -4, HCV inhibitor 14µM*, FMDV inh 35% and Shiga inhibitor -5.
For COc1ccc(C2c3c(ncn(CCN4CCOCC4)c3=N)Oc3ccc4ccccc4c32)cc1OC (configuration not stated) the results were CHX counter -2, HCV inhibitor inconclusive, FMDV inh inconclusive, LASV entry inh inconclusive, MARV entry inh 10µM* and Shiga inhibitor -25.
Cc1[nH]nc2c1C(c1ccccc1F)CC(=O)N2 (configuration not stated) was read as CHX counter 13*, HCV inhibitor 4%, FMDV inh 5%, LASV entry inh 7%, MARV entry inh 17% and Shiga inhibitor -11.
Screening COc1ccc(C2=NN(C(=O)c3ccc(Cl)c([N+](=O)[O-])c3)C(c3ccccc3)C2)cc1 (configuration not stated) returned CHX counter -4, HCV inhibitor inconclusive, FMDV inh 0%, LASV entry inh inconclusive, MARV entry inh inconclusive and Shiga inhibitor -11.
For CC[N+]1(C)[C@@H]2CC[C@H]1CC(OC(=O)[C@H]1CCC(C(=O)OC3C[C@H]4CC[C@@H](C3)[N+]4(C)CC)(c3ccccc3)c3ccccc31)C2 (some centres not stated) the results were HCV inhibitor -9% and FMDV inh -25%.
`O=C(C=Cc1cccs1)c1cccs1` gave HCV inhibitor -20%, FMDV inh 33%, LASV entry inh 8%[46.1 µM] and MARV entry inh -6%[46.1 µM].
`O=C(/C=C/c1ccco1)NC1CCCC1` gave CHX counter 7, HCV inhibitor 17%, FMDV inh 8%, LASV entry inh -24%, MARV entry inh 19%[46.1 µM] and Shiga inhibitor 28.
For O=C(c1ccc(F)cc1F)C1CCN(c2ccc([N+](=O)[O-])cn2)CC1 the results were CHX counter 6, HCV inhibitor 4.5µM*, FMDV inh inconclusive, LASV entry inh -11%[46.1 µM], MARV entry inh inconclusive and Shiga inhibitor 1.
`N=c1sccn1CC(=O)Nc1cccc(S(N)(=O)=O)c1` gave CHX counter 6, HCV inhibitor -2%, FMDV inh -11% and Shiga inhibitor -11.
Cc1ccc(-c2nnc(/C=C/c3ccccc3)o2)cc1 was read as CHX counter 50*, HCV inhibitor 8%, FMDV inh 38%, LASV entry inh inconclusive, MARV entry inh inconclusive and Shiga inhibitor 147*.
For CSCCC(NC(=O)c1ccccc1)C(=O)N1CCN(C(=O)c2ccccc2)CC1 (configuration not stated) the results were HCV inhibitor -24% and FMDV inh -14%.
`CC(C)Cn1c(C(C)C)nc([N+](=O)[O-])c1Sc1ccc(Cl)cn1` gave CHX counter -3, HCV inhibitor inconclusive, FMDV inh inconclusive, LASV entry inh 3%, MARV entry inh -29% and Shiga inhibitor -4.
Screening COc1ccc(CCn2c(C3CCCCC3)nc3c(c(=O)c4ccccc4n3C)c2=O)cc1 returned CHX counter -3, HCV inhibitor 3.5µM*, FMDV inh inconclusive and Shiga inhibitor -2.
Screening CCc1ccc(NC(=S)NC2CC3CCCC(C2)N3Cc2ccccc2)cc1 (configuration not stated) returned CHX counter 8, HCV inhibitor 10µM*, FMDV inh -15%, LASV entry inh inconclusive, MARV entry inh 10µM* and Shiga inhibitor 11.
Screening C=CCN1C(=O)CC[C@@]23C1=NC(C(=O)OC)=C(C(=O)OC)[C@@H]2N(CC=C)c1ccccc13 returned MARV entry inh -3%[14.2 µM].
Screening C=CCOc1ccc2c(c1)c(S(=O)(=O)c1ccc(C)cc1)cn2COC returned CHX counter 11, HCV inhibitor -7%, LASV entry inh inconclusive, MARV entry inh inconclusive and Shiga inhibitor -11.
CCOC(=O)NC(=S)Nc1ccc(C(C)(C)C)cc1 was read as CHX counter 33*, HCV inhibitor -16%, FMDV inh 17%, LASV entry inh 13%, MARV entry inh 0%[46.1 µM] and Shiga inhibitor 80*.
O=C(COc1ccc(Br)cc1Br)NC(=S)N1CCCc2ccccc21 was read as CHX counter 48*, HCV inhibitor -25%, FMDV inh -9%, LASV entry inh inconclusive, MARV entry inh 18% and Shiga inhibitor 54.
For CC(C)Cc1ccc(C(C)C(=O)Nc2cccnc2)cc1 (configuration not stated) the results were CHX counter 6, HCV inhibitor 3.2µM*, FMDV inh -26%, LASV entry inh 1%[46.1 µM] and MARV entry inh inconclusive.
O=[N+]([O-])c1ccccc1N=Nc1ccc(O)cc1O was read as HCV inhibitor -5%, FMDV inh 36%, LASV entry inh -7% and MARV entry inh 5%.
Screening CN1CCN(c2ccc(Cl)cc2NC(=O)/C=C/c2cccc(F)c2)CC1 returned CHX counter 3, HCV inhibitor inconclusive, FMDV inh 0%, LASV entry inh -15%[46.1 µM], MARV entry inh 5µM* and Shiga inhibitor -24.
Screening Cc1ccc(NC(=S)N(CCN2CCOCC2)Cc2ccccc2F)cc1 returned CHX counter 4, HCV inhibitor 25%, FMDV inh 6%, LASV entry inh -17%, MARV entry inh 2% and Shiga inhibitor -3.
Clc1ccc(-c2c[nH]c3ccccc23)nn1 was read as CHX counter 5, HCV inhibitor -2%, FMDV inh 9%, LASV entry inh 3%, MARV entry inh 9%[46.1 µM] and Shiga inhibitor 50.
For CCOc1ccc(C(=S)N2CCOCC2)cc1 the results were CHX counter -3, HCV inhibitor -3%, FMDV inh -18%, LASV entry inh -8%, MARV entry inh 19% and Shiga inhibitor 11.
Cc1nc2cc(NC(=O)N3c4ccccc4CC3C)ccc2n1C (configuration not stated) was read as CHX counter 19*, HCV inhibitor -6%, LASV entry inh inconclusive, MARV entry inh inconclusive and Shiga inhibitor 33*.
For COc1cccc(C(=O)Nc2ccc3nc(N4CCN(c5ncccn5)CC4)cc(C)c3c2)c1OC the results were CHX counter 14*, HCV inhibitor inconclusive and Shiga inhibitor -2.
For CSc1ccccc1OCc1cc(C(=O)NCCN2CCCC(O)C2)no1 (configuration not stated) the results were CHX counter 10, HCV inhibitor -27%, FMDV inh -7%, LASV entry inh 1%, MARV entry inh -2% and Shiga inhibitor -7.
